ChEMBL document CHEMBL3988442, “University of Dundee, Small-Polar-MMV Screening Library” (2021)
Hit rate of the full screen: of about 48,000 compounds, about 13,000 (27%) showed an effect of 50% or more. Some of the results follow.

System: Wolbachia pipientis
Assay: Anti-Wolbachia Cell-Based Screen
Format: functional
Set-up: scale not given: in the data most compounds retested in dose-response had high values
Details: 5 µM

Q: With `CN(Cc1noc(C2CC2)n1)C1CCN(Cc2ccncc2)C1` (stereo not given) as the compound, how does the “Percent Effect” value read?
A: -0.4709%

Q: How did the “Percent Effect” value turn out when `Cc1nc(C(F)(F)F)nc(N2CCC(O)(C(=O)O)CC2)c1C` was run?
A: -14.39%

Q: `CCOC(=O)CN1C(=O)CN(S(C)(=O)=O)CCC(OC)c2ccccc21` (stereo not given) was tested. Which “Percent Effect” value did it give?
A: 83.87%

Q: `CCC(C)(NCc1nnc(C(C)(C)C)o1)c1nccs1` (stereo not given) was tested. Which “Percent Effect” value did it give?
A: -1.916%

Q: For `CNC(=O)N1CC[C@@H]2CN(Cc3cccc(OC)c3)S(=O)(=O)[C@@H]2CC1`, which “Percent Effect” value is on record?
A: 89.38%

Q: `Cc1cc(C)c(CNC(=O)NCCOc2ccc3c(c2)CCC3)c(=O)[nH]1` was tested. Which “Percent Effect” value did it give?
A: -6.999%

Q: For `CCOC(=O)N1CCC(N2Cc3ncccc3C2=O)CC1`, which “Percent Effect” value is on record?
A: -7.226%

Q: `CCCN1CCN(S(=O)(=O)c2ncn(C)c2Cl)CC1` was tested. Which “Percent Effect” value did it give?
A: 1.683%

Q: With `CC(C)NC(=O)NC[C@H]1OC[C@@H](NCc2cccs2)[C@@H]1O` as the compound, how does the “Percent Effect” value read?
A: 11.97%

Q: For `COc1cc(CN(C)C(=O)NCc2nccs2)ccc1SC`, which “Percent Effect” value is on record?
A: -21.32%

Q: With `O=C(CN1CCOCS1(=O)=O)NCCc1ccc(Cl)cc1` as the compound, how does the “Percent Effect” value read?
A: 2.599%

Q: `COc1ccc(OCCC(=O)N2CCCC2Cn2cccn2)cc1` (stereo not given) was tested. Which “Percent Effect” value did it give?
A: 116.7%

Q: How did the “Percent Effect” value turn out when `O=C1CN(Cc2cn(CC3CCN(C4CCSCC4)CC3)nn2)CCN1` was run?
A: -10.54%

Q: With `Cn1cc(C(C)(O)CNc2ccccn2)cn1` (stereo not given) as the compound, how does the “Percent Effect” value read?
A: -0.1049%

Q: Which “Percent Effect” value does the source give for `O=C(O)c1cc(-c2cn[nH]c2)cc(S(=O)(=O)N2CCSCC2)c1` here?
A: -7.646%

Q: For `NC(=O)CN1CCC(C(=O)N2CCCC(OCc3cccnc3)C2)CC1` (stereo not given), which “Percent Effect” value is on record?
A: -8.18%

Q: With `Cc1n[nH]cc1CNC(C(=O)N1CCOCC1)c1ccccc1` (stereo not given) as the compound, how does the “Percent Effect” value read?
A: 6.045%

Q: `COCCN(Cc1coc(-c2ccc(OC)cc2)n1)C1CC1` was tested. Which “Percent Effect” value did it give?
A: 2.104%

Q: How did the “Percent Effect” value turn out when `O=C(NCC1CCS(=O)(=O)C1)c1ccc(NC(=O)c2ccco2)cc1` (stereo not given) was run?
A: 100.2%

Q: `Cc1noc([C@]23COC[C@H]2CN(C(=O)COC2CCCC2)C3)n1` was tested. Which “Percent Effect” value did it give?
A: 97.21%

Q: For `Cc1noc(OCCOc2ccc(C#N)cc2)n1`, which “Percent Effect” value is on record?
A: 1.206%

Q: How did the “Percent Effect” value turn out when `Cc1ccccc1CN1CCCC1c1cncc(Nc2nncs2)n1` (stereo not given) was run?
A: 132.3%

Q: With `CCN1C(=O)C[C@@H]2[C@@H]1CCN2S(=O)(=O)c1cccc(C)c1` as the compound, how does the “Percent Effect” value read?
A: -32.48%

Q: How did the “Percent Effect” value turn out when `O=C(c1cccnc1)N1CCOC(CCCc2ccccc2)C1` (stereo not given) was run?
A: 4.666%

Q: Which “Percent Effect” value does the source give for `CCSCCC(=O)NC1CCN(C(C)c2ccccc2)CC1` (stereo not given) here?
A: -12.67%

Q: Which “Percent Effect” value does the source give for `Cc1cc(C)c2c(c1)C(NC(=O)CSCc1ccncc1)CCO2` (stereo not given) here?
A: 0.01106%

Q: For `Cc1cnn(CC2CCCCN2C(=O)c2nccnc2N)c1` (stereo not given), which “Percent Effect” value is on record?
A: 123.3%

Q: `COc1cc(N2C[C@H]3OCC[C@H]3[C@H](C(=O)NC3CC3)C2)ncn1` was tested. Which “Percent Effect” value did it give?
A: -4.655%

Q: `Cc1nc(C)n(CC2CCCN2Cc2ncc(C(C)(C)C)o2)n1` (stereo not given) was tested. Which “Percent Effect” value did it give?
A: 109.1%

Q: How did the “Percent Effect” value turn out when `Cc1ccc(C(=O)N2C[C@@H]3[C@@H](C2)OCC(=O)N3Cc2cccnc2)o1.O=C(O)C(F)(F)F` was run?
A: -3.343%

Q: With `O=C(c1cn2cc(Cl)ccc2n1)N1CCC(CCn2cccn2)CC1` as the compound, how does the “Percent Effect” value read?
A: 2.946%

Q: `Clc1ccc(C2(NCc3noc(C4CC4)n3)CCC2)cc1` was tested. Which “Percent Effect” value did it give?
A: 3.298%

Q: `COc1c(C2CCCN2C(=O)c2ccnc(C)n2)c(C)nn1C` (stereo not given) was tested. Which “Percent Effect” value did it give?
A: 135.1%

Q: For `Cc1cccc(C2CCCN(C(=O)CN3CCCC3=O)C2)c1` (stereo not given), which “Percent Effect” value is on record?
A: -1.59%

Q: `c1ccc(Oc2cc(CNCC3CNc4ccnn4C3)ccn2)cc1` (stereo not given) was tested. Which “Percent Effect” value did it give?
A: 3.776%

Q: `Cc1nc2cc(OCc3nc(C(=O)NC(C)(CO)CO)co3)ccc2s1` was tested. Which “Percent Effect” value did it give?
A: 17.49%

Q: How did the “Percent Effect” value turn out when `CS(=O)(=O)N1CCN(Cc2c(O)ccc3oc4c(c23)CCCC4)CC1` was run?
A: -24.14%

Q: Which “Percent Effect” value does the source give for `CN(c1ccc(C(C)(C)C)cc1)S(=O)(=O)c1cc(C(=O)O)cs1` here?
A: -4.452%

Q: Which “Percent Effect” value does the source give for `O=C(CN1CCOC(Cn2cccn2)C1)NC(C1CC1)C1CC1` (stereo not given) here?
A: -1.772%

Q: How did the “Percent Effect” value turn out when `COCC1COCCC12CCN(Cc1cccs1)CC2.O=C(O)C(F)(F)F` (stereo not given) was run?
A: 99.73%

Q: `CCNC(=O)c1ccc(CNCc2c(C)nn(C)c2N(C)C)cc1` was tested. Which “Percent Effect” value did it give?
A: 0.7448%

Q: For `COC(=O)N1CCC(CNS(=O)(=O)c2cnn(C)c2)CC1`, which “Percent Effect” value is on record?
A: -8.062%

Q: `COCCN1CCO[C@H]2CCN(C(=O)c3cccs3)CC[C@@H]21.O=C(O)C(F)(F)F` was tested. Which “Percent Effect” value did it give?
A: 9.308%

Q: `CCn1cnnc1C1CCN(C(=O)c2cc3c(s2)CCC3)CC1` was tested. Which “Percent Effect” value did it give?
A: -8.588%

Q: `O=C(Cn1cncn1)NCC1(O)CCCc2ccccc21` (stereo not given) was tested. Which “Percent Effect” value did it give?
A: 1.206%

Q: With `Cc1cc(C(=O)N2CCN(C(=O)CCC3CCCCC3)CC2)n(C)n1` as the compound, how does the “Percent Effect” value read?
A: -12.7%

Q: For `Cc1nn(CC(=O)O)c2nccc(-c3ccc(F)cc3)c12`, which “Percent Effect” value is on record?
A: 132.8%

Q: `COc1ccc2c(c1)OCC(CNC(=O)CCc1c(C)n[nH]c1C)C2` (stereo not given) was tested. Which “Percent Effect” value did it give?
A: 2.391%

Q: Which “Percent Effect” value does the source give for `CNC(=O)[C@@H]1CCO[C@@H]2CCN(CCc3ccccc3)C[C@H]21.O=C(O)C(F)(F)F` here?
A: 100.2%

Q: How did the “Percent Effect” value turn out when `O=C(c1ccno1)N1C[C@@H](F)[C@@H](OCc2nc3ccccc3o2)C1` was run?
A: 6.473%

Q: With `Cc1nccn1C1CCCN(C(=O)c2cnn(C)c2C2CC2)C1` (stereo not given) as the compound, how does the “Percent Effect” value read?
A: 89.3%

Q: With `COc1ccc(CN2CCn3cc(CNC(=O)C4CCC4)nc3C2)cc1.O=C(O)C(F)(F)F` as the compound, how does the “Percent Effect” value read?
A: -6.087%

Q: `CC(C)N1CCOC[C@H]1c1nc(C(C)(C)C)c[nH]1` was tested. Which “Percent Effect” value did it give?
A: -12.91%

Q: How did the “Percent Effect” value turn out when `CCn1cnnc1CNC(=O)c1cc(Cl)ccc1OC` was run?
A: 2.71%

Q: With `O=C(NC1CCS(=O)(=O)C1)N1CCN(c2cnccn2)CC1` (stereo not given) as the compound, how does the “Percent Effect” value read?
A: 3.203%
